{"source": "PubChem BioAssay (NCATS)", "note": "Results filed as inconclusive are left out. Unmarked numbers belong to inactive results. Active and inactive are the calls of the source. Calls follow the shape of the dose curve; as a rule, active = well fitted inhibition curve with a large enough effect; inconclusive = small, poorly fitted or top-dose-only effect; inactive = flat fitted curve, though single readings scatter. % is scaled to controls: 0 for no effect and ±100 for the full control effect; potency is read from the fitted curve at half-maximal effect.", "data": [{"test": "qHTS to identify inhibitors of the type 1 interferon - major histocompatibility complex class I in skeletal muscle: primary screen against the NCATS LOPAC collection (AID 1347405);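 also: lytic HiBiT luminescence reporting HLA-B protein level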", "conditions": "iHSKM muscle cells, IFN-b-induced MHC-I HiBiT luminescence, 24 h; series mostly up to 45.9 µM; activity change, negative = inhibition: at the top concentration", "excerpt": "Assay Submitter (PI): Travis B. Kinder Ph.D. & James Inglese Ph.D.\nAssay Development and Screening Technology Laboratory (ADST)\nNational Center for Advancing Translational Sciences (NCATS), Rockville, MD\nNational Institute of Health (NIH), Bethesda, Maryland\nIdiopathic inflammatory myopathies, collectively referred to as myositis, are a group of rare autoimmune diseases characterized by skeletal muscle inflammation, weakness, and usually accompanied by systemic pathologies of the skin, lungs, or vasculature. Current immunosuppressive therapies and glucocorticoids are often not curative and are accompanied by harsh side effects, especially in children with juvenile myositis. We initiated a drug repurposing and development program to identify more targeted, less toxic therapeutics to treat myositis. Although its cause is not known, muscle from a subset of patients have an abundance of the inflammatory type 1 interferon (IFN) and a down-stream product major histocompatibility complex class I (MHC class I), which are both thought to contribute to damage and weakness. We conducted quantitative high throughput screening on 6,576 compounds (4,679 unique) through a series of cell-based assays to identify those that inhibit the IFN-stimulated expression of MHC class I in muscle precursor cells (myoblasts). The compound identification and evaluation strategy utilized a primary screen with reporter-tagged MHC class I in genome-engineered myoblasts, ATP content counter screen for viability, HLA-ABC immunofluorescence secondary screen, and HLA-B RT-qPCR tertiary screen.\nThe primary screen utilized CRISPR/Cas9 genome-engineering of immortalized human myoblasts, C25cl48, where a pro-luminescent reporter HiBit was fused to the C-terminus of endogenous MHC class I allele HLA-B*08:01 (HLA-B HiBit myoblasts). HiBit is an 11 amino acid fragment of NanoLuc luminescent reporter (Promega Corporation), and when complexed to the larger LgBit fragment, the reconstituted enzyme produces light in the presence of furimazine substrate (Schwinn et al., 2018). Briefly, HLA-B HiBit myoblasts were plated into 1536-well plates, treated with 4.0 ng/ml human IFN-beta and 1,280 compounds from the Library of Pharmacologically Active Compounds 1280 library (LOPAC1280, Sigma Aldrich) in a 7-point, 1:4.3 titration with a high final concentration of 46 uM. After 24 hrs of treatment, cells were assayed by Nano-Glo HiBiT Lytic Detection System (Promega) and luminescence measured by a ViewLux 1430 Ultra HTS (Perkin Elmer).\nSchwinn MK, Machleidt T, Zimmerman K, Eggers CT, Dixon AS, Hurst R, Hall MP, Encell LP, Binkowski BF, Wood K V. 2018. CRISPR-Mediated Tagging of Endogenous Proteins with a Luminescent Peptide. ACS Chem Biol 13:467-474. doi:10.1021/acschembio.7b00549\nPROTOCOL TABLE (as described by Inglese et al., 2007)\nSEQUENCE No. (e.g., 1, 2, 3, etc.); […] (e.g., Cells, Incubation, Reagent, etc.); VALUE; DESCRIPTION\n1a; Cells; 5 uL; Use a Multidrop Combi (Thermo Scientific) to seed 350 cells/well into nine Greiner 1536 well white/solid bottom, high base, TC plates in 5 ul/well of iHSKM growth medium (GM) without dexamethasone into columns 1+2. Add metal lids with gas-exchange holes\n1b; Cells; 5 uL; Use a Multidrop Combi (Thermo Scientific) to seed 350 cells/well into nine Greiner 1536 well white/solid bottom, high base, TC plates in 5 ul/well of iHSKM GM without dexamethasone + 4 ng/ml IFN-b into columns 3 - 48. Add metal lids with gas-exchange holes\n2; Incubate; 1 hr; Incubate at 37 C, 5% CO2, 95% RH\n3; Compounds; 23 nl; Use Pin Tool (Wako) to transfer DMSO control, ruxolitinib IFN-b inhibitor control [High Concentration = 80 uM final, 16-pt, 1:2 in duplicate], and library compounds in DMSO\n4; Incubate; 24 hrs; Incubate at 37 C, 5% CO2, 95% RH\n5; Dispense; 2.5 ul; Use BioRAPTR FRD (Beckman Coulter) to add HiBit lytic reagent\n6; Incubate; 10 min; Incubate in the dark at ambient temperature for lysis\n[…]", "units": {"activity change, negative = inhibition": "%"}, "values": [{"smiles": "N[C@@H](Cn1ccc(=O)c(O)c1)C(=O)O", "activity change, negative = inhibition": -1.55}, {"smiles": "NC(N)=NCCCCN=C(N)N", "activity change, negative = inhibition": 1.15}, {"smiles": "Brc1ccc([C@H]2CN3CCSC3=N2)cc1", "activity change, negative = inhibition": -13.3}, {"smiles": "COc1ccccc1N1CCN(CCN2C(=O)CC3(CCCC3)CC2=O)CC1", "activity change, negative = inhibition": -3.94}, {"smiles": "Cc1nn(-c2ccccc2)c(C)c1/C=N/N1CCN(Cc2ccccc2)CC1", "activity change, negative = inhibition": 5.17}, {"smiles": "O=C1NC(c2cccc([N+](=O)[O-])c2)=CCN1c1ccccc1O", "activity change, negative = inhibition": -4.07}, {"smiles": "C[N+](C)(C)CCO", "activity change, negative = inhibition": -11.6}, {"smiles": "CC(C)N(CCC(=O)c1ccc2ccccc2c1)Cc1ccccc1", "Potency": "12.6 µM (active)"}, {"smiles": "COC(=O)C1=CO[C@@H](O)[C@@H]2C(CO)=CC[C@H]12", "activity change, negative = inhibition": -12.8}, {"smiles": "Clc1ccc2c(c1)N=C(N1CCNCC1)c1ccccc1N2", "activity change, negative = inhibition": -12.7}, {"smiles": "CCN(CC)CCNC(=O)c1ccc(NS(C)(=O)=O)cc1", "activity change, negative = inhibition": -5.13}, {"smiles": "CN(C)c1cc2c(Nc3ccc4c(cnn4Cc4ccccc4)c3)ncnc2cn1", "activity change, negative = inhibition": -27.2}]}]}
